Data taken from PubChem BioAssay AID492989 (National Center for Advancing Translational Sciences (NCATS), 2010).
Calls of active or inactive are those of the source.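 How the source made its calls: active means clear inhibition seen at one or more tested concentrations; inactive means basal response, no inhibition.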

What follows are compounds tested against Tyrosyl-DNA phosphodiesterase 1 (Homo sapiens) (UniProt Q9NUW8) (assay: Gel-Based Assay for Inhibitors of Tyrosyl-DNA Phosphodiesterase (TDP1)). Details: recombinant TDP1, 32P-DNA substrate gel cleavage.
Chain of Tyrosyl-DNA phosphodiesterase 1 (Homo sapiens) (Q9NUW8 whole entry, looked up): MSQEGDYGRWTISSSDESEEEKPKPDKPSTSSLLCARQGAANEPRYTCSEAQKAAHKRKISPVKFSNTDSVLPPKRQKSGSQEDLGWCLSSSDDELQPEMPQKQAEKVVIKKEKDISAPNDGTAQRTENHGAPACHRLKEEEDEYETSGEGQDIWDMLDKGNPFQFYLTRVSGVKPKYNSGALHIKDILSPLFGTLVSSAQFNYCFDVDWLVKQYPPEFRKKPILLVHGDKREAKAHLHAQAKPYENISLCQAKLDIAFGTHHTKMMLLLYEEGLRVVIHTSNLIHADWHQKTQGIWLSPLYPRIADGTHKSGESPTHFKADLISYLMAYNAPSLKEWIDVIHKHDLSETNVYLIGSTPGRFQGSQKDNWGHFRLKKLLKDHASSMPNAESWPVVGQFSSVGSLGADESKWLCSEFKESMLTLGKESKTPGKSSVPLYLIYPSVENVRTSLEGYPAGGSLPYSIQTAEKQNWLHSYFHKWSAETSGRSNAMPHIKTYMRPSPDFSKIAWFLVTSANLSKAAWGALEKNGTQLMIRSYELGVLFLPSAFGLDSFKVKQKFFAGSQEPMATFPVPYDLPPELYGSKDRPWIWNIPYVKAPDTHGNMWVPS
From the text: Assay Overview: Human tyrosyl-DNA phosphodiesterase I (Tdp1) is a rational anticancer target because this enzyme is involved in the repair of DNA lesions created by the trapping of human DNA topoisomerase I (Top1) following treatment by anticancer agents such as camptothecins. Recombinant Tdp1 was expressed and purified from E. coli in the laboratory (Anthony et al, Nucleic Acids Research, 2007, Vol. 35, 4474-4484). See below for assay protocol. NIH Molecular Libraries Probe Production Network [MLPCN] NIH Chemical Genomics Center [NCGC] Assay Provider: Yves Pommier and Christophe Marchand, National Cancer Institute
5'-32P-labeled DNA substrate (1 nmol/L; N14Y; 5'-GATCTAAAAGACTT-pY-3') was incubated with 0.2 nmol/L recombinant Tdp1 in the absence or presence of inhibitor for 15 min at room temperature in an assay buffer containing 1X PBS, pH 7.4, 80 mmol/L KCl and 0.01% Tween-20. Reactions were terminated by the addition of 1 volume of gel loading buffer [99.5% (v/v) formamide, 5 mmol/L EDTA, 0.01% (w/v) xylene cyanol, and 0.01% (w/v) bromophenol blue]. Samples were subjected to a 16% denaturing PAGE and gels were exposed after drying to a PhosphorImager screen (GE Healthcare). Gel images were scanned using a Typhoon 8600 (GE Healthcare) and densitometric analyses were performed using the ImageQuant software (GE Healthcare).

| Compound | outcome | Potency |
| --- | --- | --- |
| CCc1cccc(Nc2nn3c(=O)c4ccccc4nc3s2)c1 | inactive | – |
| O=c1c2ccccc2nc2sc(Nc3ccc4c(c3)OCO4)nn12 | – | 12 µM (active) |
| O=c1c2ccccc2nc2sc(Nc3cccc4ccccc34)nn12 | – | 14 µM (active) |
| Cc1cccc(Nc2nn3c(=O)c4ccccc4nc3s2)c1 | – | 10 µM (active) |
| CN1CCN(c2cccc(Nc3nn4c(=O)c5ccccc5nc4s3)c2)CC1 | inactive | – |
| O=c1c2ccccc2nc2sc(Nc3cccc(Br)c3)nn12 | inactive | – |
| COc1ccc2c(=O)n3nc(Nc4ccc5c(c4)CCC5)sc3nc2c1 | – | 11 µM (active) |
| O=c1c2ccccc2nc2sc(Nc3cccc(Cl)c3)nn12 | – | 7.4 µM (active) |
| O=c1c2ccccc2nc2sc(Nc3ccccc3)nn12 | – | 100 µM (active) |
| O=c1c2ccccc2nc2sc(Nc3ccc(F)cc3)nn12 | inactive | – |
| O=c1c2ccccc2nc2sc(Nc3cccc(C(F)(F)F)c3)nn12 | inactive | – |
| CN(C)c1ccc2c(=O)n3nc(Nc4ccc5c(c4)CCC5)sc3nc2c1 | inactive | – |
| O=c1c2ccc(Br)cc2nc2sc(Nc3ccc4c(c3)CCC4)nn12 | – | 1.1 µM (active) |
| O=c1c2ccc(C(F)(F)F)cc2nc2sc(Nc3ccc4c(c3)CCC4)nn12 | – | 12 µM (active) |
| CC(C)(C)NS(=O)(=O)c1cccc(Nc2nn3c(=O)c4ccccc4nc3s2)c1 | – | 34 µM (active) |
| COc1cccc(Nc2nn3c(=O)c4ccccc4nc3s2)c1 | – | 100 µM (active) |
| O=c1c2ccc([N+](=O)[O-])cc2nc2sc(Nc3ccc4c(c3)CCC4)nn12 | – | 37 µM (active) |
| O=c1c2ccccc2nc2sc(Nc3ccc4c(c3)CNC4)nn12 | – | 100 µM (active) |
| Cc1ccc(Nc2nn3c(=O)c4ccccc4nc3s2)cc1C | – | 10 µM (active) |
| O=c1c2ccccc2nc2sc(Nc3ccc4c(c3)CCC4)nn12 | – | 2.5 µM (active) |
| Nc1ccc2c(=O)n3nc(Nc4ccc5c(c4)CCC5)sc3nc2c1 | inactive | – |
| CC(C)N1Cc2ccc(Nc3nn4c(=O)c5ccccc5nc4s3)cc2C1 | – | 22 µM (active) |
| O=c1c2ccccc2nc2sc(Nc3ccc(Br)cc3)nn12 | inactive | – |
| O=c1c2ccccc2nc2sc(Nc3cccc(-c4ccncc4)c3)nn12 | – | 11 µM (active) |
| CN(c1ccc2c(c1)CCC2)c1nn2c(=O)c3ccccc3nc2s1 | inactive | – |
